Screening data deposited in PubChem BioAssay by National Center for Advancing Translational Sciences (NCATS).
Many of the other results were omitted from the sample, so hits are more common in it than they were.
Methyltransferases = Primary Screen for Target Class Profiling of Small Molecule Inhibitors of Methyltransferases. purified enzyme, MTase-Glo SAH luminescence; active compounds read low. calls only at 40 µM. 25,000 tested, 3.9% active; call rule not given here
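Each enzyme was reacted with SAM and its substrate, with compounds tested once at 40 uM; SAH formed was read by MTase-Glo luminescence.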
MTase-Glo ctr = counter-screen for methyltransferase inhibitors: coupling enzymes without methyltransferase | shares compounds with Methyltransferases | MTase-Glo coupled enzymes, SAH conversion luminescence, no MTase | Potency, µM (series often up to 57.3 µM), usual class: inhibitors | 180 tested, 6% active | AID 1745851; active = well fitted inhibition curve with a large enough effect; inconclusive = small, poorly fitted or top-dose-only effect
Of the large screens only hits and unclear results are named; the others gave an inactive call (follow-up assays come after a bar, where shown).

COc1cccc(-c2ccccc2NC(=O)C2CCN(Cc3ccccc3F)CC2)c1	none
COCc1nc2nc(-c3ccccc3)c(-c3ccc(O)c(F)c3)cc2n1C	Methyltransferases active | MTase-Glo ctr inactive
CN(C)C[C@@H]1CN(S(C)(=O)=O)C[C@H]1NC(=O)c1ccc2[nH]ccc2c1	none
COc1ccc2c(OCc3nnc4ccc(-c5ccccc5)nn34)ccnc2c1	none
CC1CN(c2cc3c(cc2F)c(=O)c(C(=O)O)cn3-c2ccc(F)cc2F)CCN1 (stereo not drawn)	none
C=C(C(=O)O)C1CC2=C(C)C(=O)CC2C(C)CC1O (stereo not drawn)	none
O=C(/C=C/c1ccc(O)c(O)c1)OCCc1ccccc1	none
Cc1ccc(C(=O)Cn2nc3n(C(C)C)c(=O)c4ccc(C(=O)NC5CCCC5)cc4n3c2=O)cc1	none
O=C(Cn1c(=O)oc2cc(S(=O)(=O)N3CCCC3)ccc21)Nc1nccs1	none
O=C(c1ccc(-c2noc(C3CC3)n2)cc1)N1CCC2(CCOCC2)CC1	none
CC(C)c1cc2n(n1)CC(C)(C(=O)NC1CCCCC1)N(Cc1ccccc1)C2=O (stereo not drawn)	none
CCN1C(=O)c2cc(C(=O)NCc3ccccc3OC)nn2CC1(C)C(=O)NC1CCCC1 (stereo not drawn)	none
C=CC(C)(CC/C=C(\C)C(=O)OC)OC1OC(COC(=O)CC(C)(O)CC(=O)O)C(O)C(O)C1O (stereo not drawn)	none
CC(C)CCNC(=O)C1(C)Cn2c(nc3ccccc32)C(=O)N1CCc1ccc(Cl)cc1 (stereo not drawn)	none
Cc1cc(CS(=O)(=O)c2ccccc2)cc(OCc2ccc(CN3CCCC3CO)cc2)c1 (stereo not drawn)	none
CC(=O)SCC(=O)c1ccc(NS(=O)(=O)c2ccc(OCCCN(C)C)cc2)nc1	none
Cc1cc(C)cc(NC(=O)CSc2nnc3n(CC(C)C)c(=O)c4ccc(C(=O)NC(C)C)cc4n23)c1	none
c1ccc(CO[C@H]2COCCN(c3nc4ccccc4o3)C2)cc1	Methyltransferases active | MTase-Glo ctr inactive
COc1cc(F)ccc1-c1cc(-c2ccc(=O)[nH]c2)c2cncn2c1	Methyltransferases active | MTase-Glo ctr inconclusive
COc1ccc2[nH]c(CNc3cc(C4CC(N)C4)nc(C)n3)cc2c1 (stereo not drawn)	Methyltransferases active | MTase-Glo ctr inactive
CCOC(=O)c1cc2n(n1)CC(C)(C(=O)NCc1ccc(C)cc1)N(c1cc(Cl)ccc1C)C2=O (stereo not drawn)	none
CC1(C(=O)NC2CCCCCCC2)Cc2ccccc2C(=O)N1CCc1ccccc1 (stereo not drawn)	none
CC1CC(C)CN(S(=O)(=O)c2ccc3c(c2)oc(=O)n3CC(=O)NCc2ccccn2)C1 (stereo not drawn)	none
O=[S+]1([O-])NC2(CCCN(Cc3c(F)cccc3Cl)C2)COc2ccccc21 (stereo not drawn)	Methyltransferases active | MTase-Glo ctr inactive
COc1ccccc1CNC(=O)C1c2c(n(C)c3ccccc23)SCC(=O)N1c1ccc(Cl)cc1 (stereo not drawn)	none
CC(=O)Nc1cccc(-c2cc3c(cn2)CN(Cc2ccccc2)CCN3)c1	Methyltransferases active | MTase-Glo ctr inactive
CC(C)/C=C1/NC(=O)C(C(C)C)n2c1nc1c(O)cccc1c2=O (stereo not drawn)	none
Cn1c(C(=O)NCCN2CCCCC2)cc2c1CCN(Cc1cccc(F)c1)C2	Methyltransferases active | MTase-Glo ctr inactive
Cn1c(C(=O)Nc2ccc3c(c2)OCO3)cc2c1CCN(Cc1cccc(F)c1)C2	none
CC1(C)CC[C@]2(C(=O)O)CC[C@]3(C)C(=CCC4[C@@]5(C)C[C@@H](O)[C@H](O)[C@@](C)(CO)C5[C@H](O)C[C@]43C)[C@@H]2C1 (stereo partly drawn)	none
COc1cccc(-c2ccccc2NC(=O)C2CCN(CC=C(C)C)CC2)c1	Methyltransferases active | MTase-Glo ctr inactive
CC(C)CCNC(=O)C1(C)Cn2nc(C(=O)NC3CCCCC3)cc2C(=O)N1C (stereo not drawn)	none
Cc1cc(C)c(CNC(=O)c2cc(-c3cnn(C)c3C)cc3c2OCCN3C)c(=O)[nH]1	Methyltransferases active | MTase-Glo ctr inactive
CC1(C(=O)NCc2ccccc2Cl)Cn2cnc(C(=O)NCc3ccccc3)c2C(=O)N1C1CC1 (stereo not drawn)	none
O=C(NCc1ccccc1)C1CCCN1c1nccc(Nc2ccccc2F)n1 (stereo not drawn)	none
CC(=O)c1c(C)nn(CCC(=O)N[C@@H]2CCOC[C@H]2OCCO)c1C	none
COCCCNC(=O)CCc1nnc2n(Cc3ccc(Cl)cc3)c(=O)c3ccccc3n12	none
CC(C)C1CCC(CO)=CC1/C=C(\CO)C(=O)OCC1(O)CCC(C(C)C)C2C=C(C(=O)O)COC(=O)C21 (stereo not drawn)	none
Cc1ccc2nc(CN(C)C(=O)C3CCC(=O)N(C4CCCCCC4)C3)[nH]c2c1 (stereo not drawn)	Methyltransferases active | MTase-Glo ctr inactive
CN1C(=O)c2cc(C(=O)NCCc3ccccc3)nn2CC1(C)C(=O)NC1CCCC1 (stereo not drawn)	none
CCC1Oc2ccc(NS(=O)(=O)c3ccc(Cl)cc3)cc2CN(Cc2ccc(F)cc2)C1=O (stereo not drawn)	Methyltransferases active | MTase-Glo ctr inactive
COc1ccc(N2C(=O)c3cc4sccc4n3CC2(C)C(=O)NC2CCCCCC2)cc1OC (stereo not drawn)	none
CN(C)CCOCC1(C)COc2ccc(C(=O)Nc3ccc4[nH]ccc4c3)cc2N1 (stereo not drawn)	Methyltransferases active | MTase-Glo ctr inactive
CCCn1c(=O)c2ccc(Cl)cc2n2c(=O)n(CC(=O)Nc3ccccc3OC)nc12	none
COc1ccc(C(=O)Nc2ccc3c(c2)C(=O)N(C)C2=NCCN23)cc1OC	none
COc1cccc([S+](=O)([O-])N2CCC3(C2)N=C(c2cccnc2)C(=O)N3)c1 (stereo not drawn)	Methyltransferases active | MTase-Glo ctr inactive
COc1ccc(CNC(=O)C2(C)Cn3cnc(C(=O)NCc4cccc(Cl)c4)c3C(=O)N2C2CC2)cc1 (stereo not drawn)	none
CSc1ccc(CCNC(=O)c2cc3n(n2)CC(C)(C(=O)NCc2ccc(C)cc2)N(C)C3=O)cc1 (stereo not drawn)	none
Cc1ccc(C(=O)C(C)n2nc3n(C(C)C)c(=O)c4ccc(C(=O)NCC(C)C)cc4n3c2=O)cc1C (stereo not drawn)	none
COc1ccc2cc3n(c2c1)CC(C)(C(=O)NC1CCCC1)N(c1ccccc1C)C3=O (stereo not drawn)	none
CCOC(=O)c1cc2n(n1)CC(C)(C(=O)NC1CCCCCC1)N(Cc1ccccc1C)C2=O (stereo not drawn)	none
COc1cccc(CNC(=O)c2cc3n(n2)CC(C)(C(=O)NC2CCCCCC2)N(C)C3=O)c1 (stereo not drawn)	none
CCNc1nc(Nc2cc(F)c(C(=O)N3CCOCC3)cc2OC)ncc1C(F)(F)F	Methyltransferases active
CCOC(=O)C1CCN(C(=O)CCn2ccc3cc(S(=O)(=O)N4CCCCC4)ccc32)CC1	none
NCC1CCN(c2nccc(-c3ccc4ccccc4c3)n2)CC1	none
C=C1C(=O)OC2CC(C)=C(C(C)CCCO[C@@H]3O[C@H](CO)[C@@H](O)[C@H](O)[C@H]3O)C(O)C12 (stereo partly drawn)	none
CN(C)C(=O)N1CCC(c2nc(C3CCOC3)n[nH]2)CC1 (stereo not drawn)	none
Cn1c(=O)c(-c2c(Cl)cccc2Cl)cc2cnc(Nc3cccc(C(=O)O)c3)nc21	none
CCCC1=Nc2cc(C(=O)NCCCN3CCCCC3CC)ccc2Sc2ccc(C)cc21 (stereo not drawn)	Methyltransferases active | MTase-Glo ctr inactive
CCCCN1C(=O)c2ccc(-c3ccccc3)n2CC1(C)C(=O)NC1CCCCC1 (stereo not drawn)	none
CCCSCCCN1C(=O)c2nc3ccccc3n2CC1(C)C(=O)NC1CCCC1 (stereo not drawn)	none
CCOC(=O)c1ccc2c(c1)[C@@H]1C=CC[C@@H]1[C@H](c1ccc(C)cc1)N2	none
